This is an account of results in PubChem BioAssay (NCATS).

The structures appear in SMILES notation. Inconclusive results are not listed. Calls of active or inactive are those of the source. Unless noted, calls follow the shape of the dose curve; as a rule, active = well fitted curve in the direction sought with a large enough effect; inconclusive = small, poorly fitted or top-dose-only effect, or another doubt; inactive = no such curve, though single readings can be large; an effect the other way counts as inactive or inconclusive.

Experiment [1] is described as follows: qHTS for differential inhibitors of proliferation of Plasmodium falciparum line 7G8 (AID 1815).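 Also: parasite growth measured after three days of incubation.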 Also: potency is read from the fitted curve at half-maximal effect. To be noted: Plasmodium falciparum 7G8 proliferation inhibition; series mostly up to 28.7 µM.
A short description of experiment [2]: qHTS for differential inhibitors of proliferation of Plasmodium falciparum line GB4 (AID 1816).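 Also: parasite growth measured after 72 h incubation.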 Also: potency is read from the fitted curve at half-maximal effect. To be noted: Potency: Plasmodium falciparum GB4 proliferation inhibition; series mostly up to 28.7 µM.
Experiment [3] can be described thus: qHTS for differential inhibitors of proliferation of Plasmodium falciparum line 3D7 (AID 1876). Also: potency is read from the fitted curve at half-maximal effect. To be noted: P. falciparum 3D7 proliferation inhibition; series mostly up to 28.7 µM.
Experiment [4] is described as follows: qHTS for differential inhibitors of proliferation of Plasmodium falciparum line Dd2 (AID 1882). Also: nearly all actives have a fitted effect of over 65% in size. Also: potency is read from the fitted curve at half-maximal effect. The conditions noted are these: Potency: Plasmodium falciparum Dd2 proliferation inhibition; series mostly up to 28.7 µM. In a few lines: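 RBC culture, 0.3% parasitemia / 2.5% Hct final; cpd added by pin tool in DMSO; 72 h, 37 C, 5% CO2; lysis buffer + SYBR Green I, o/n RT dark; FI 485/535; norm. to artemisinin 0.29 uM and DMSO.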

Experiment [5] in a line: qHTS for differential inhibitors of proliferation of Plasmodium falciparum line W2 (AID 1883).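 Also: parasites grown with compound for 72 h before lysis and staining.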 Also: potency is read from the fitted curve at half-maximal effect. To be noted: Potency: Plasmodium falciparum W2 proliferation inhibition; series mostly up to 28.7 µM.
Experiment [6] in a line: qHTS for differential inhibitors of proliferation of Plasmodium falciparum line HB3 (AID 1886).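 Also: parasites grown with compound for 72 h before SYBR Green readout.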 Also: potency is read from the fitted curve at half-maximal effect. The conditions noted are these: Potency: Plasmodium falciparum HB3 proliferation inhibition; series mostly up to 28.7 µM.
Experiment [7] addresses Ferritin light chain (Equus caballus) (UniProt P02791). Nature of the experiment: qHTS Validation Assay for Identification of Novel General Anesthetics (AID 2323). To be noted: horse apoferritin, anesthetic-site fluorescent probe displacement; series mostly up to 76.9 µM. In a few lines: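 Competitive displacement of the profluorescent anesthetic 1-AMA (50% saturated, PBS) from 10 uM apoferritin, 10 min, room temperature. Activity is normalized 380/535 nm fluorescence; concentration-response fitted with a four-parameter Hill equation.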

Experiment [8] can be described thus: qHTS for differential inhibitors of proliferation of Plasmodium falciparum line D10 (AID 1877).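 Also: parasites grown with compound for 72 h before DNA staining.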 Also: potency is read from the fitted curve at half-maximal effect. The conditions noted are these: series mostly up to 28.7 µM.
Experiment [9] can be described thus: qHTS Assay for Modulators of Human Peripheral Myelin Protein 22 (PMP22) Expression/Activity (AID 1967; active = well fitted curve in the direction sought with a large enough effect in the signal ratio; the % refers to the signal ratio). The conditions noted are these: Cell-based PMP22 reporter, dual-color luciferase ratio, 0% = compound-free control cells, mouse Pmp22 promoter in mouse Schwann cells; series mostly up to 115 µM. In outline: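 Readout is the corrected green/red luminescence ratio after 24 h compound exposure, normalised to untreated cells (0%). Engineered MSC80 mouse Schwann cells express green luciferase from the mouse Pmp22 promoter and red luciferase from EF-alpha as internal control.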

Chain of Ferritin light chain (Equus caballus) (P02791 2-175 limits assumed): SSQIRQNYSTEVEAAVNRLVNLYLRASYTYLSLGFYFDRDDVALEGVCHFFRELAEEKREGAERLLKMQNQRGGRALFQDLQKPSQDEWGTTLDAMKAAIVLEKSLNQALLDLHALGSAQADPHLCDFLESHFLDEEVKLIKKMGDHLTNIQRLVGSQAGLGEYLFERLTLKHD

In the case of `CC(C(O)c1ccc(O)cc1)N1CCC(Cc2ccccc2)CC1` (configuration not stated), the Potency in [1] is 7.08 µM (active); in experiment [2], 3.98 µM (active); in experiment [3], 4.47 µM (active); in experiment [4] it was 10 µM (active); in experiment [5], 2.82 µM (active); in experiment [6] it was 5.01 µM (active). Further, in experiment [7], the result was inactive.
On to `CNCCCC1c2ccccc2C=Cc2ccccc21`, for which the Potency was 5.62 µM (active) in [1]; 10 µM (active) in experiment [2]; 10 µM (active) in experiment [3]; 14.1 µM (active) in experiment [8]; 4.47 µM (active) in experiment [5]; 11.2 µM (active) in [6]. In addition, the result in [7] was inactive.
Regarding `CCN(CC)CCCC(C)Nc1c2ccc(Cl)cc2nc2ccc(OC)cc12` (configuration not stated), the Potency was 0.178 µM (active) in [1]; 0.0891 µM (active) in experiment [2]; 0.1 µM (active) in [3]; 0.0891 µM (active) in experiment [8]; 0.126 µM (active) in [4]; 0.0891 µM (active) in experiment [5]. Further, in experiment [6], the Potency was 0.0891 µM (active).
As to `CC(C)(C(=O)O)c1ccc(C(O)CCCN2CCC(C(O)(c3ccccc3)c3ccccc3)CC2)cc1` (configuration not stated), the Potency entry in [1], in experiment [2], in experiment [3], in experiment [8], in experiment [4] and in [6] was “inactive” in each case. For the same compound, the outcome in experiment [9] was inactive.
Regarding `CC(CN(C)C)CN1c2ccccc2CCc2ccccc21` (configuration not stated), the Potency is 8.91 µM (active) in [1]; 5.62 µM (active) in [2]; 8.91 µM (active) in [3]; 11.2 µM (active) in experiment [8]; 6.31 µM (active) in [5]; 11.2 µM (active) in experiment [6]. Further, the compound was classed as inactive in experiment [7].
With `C[C@H]1O[C@@H](n2cc(F)c(=O)[nH]c2=O)[C@H](O)[C@@H]1O`, the Potency entry in experiment [1], in experiment [2], in [3], in experiment [8], in experiment [4] and in experiment [5] was “inactive” each time. In addition, in [6], the Potency entry was “inactive”. The compound was classed as inactive in experiment [7].
In the case of `CC(C)(C)c1onc(OCP(=O)(O)O)c1CC(N)C(=O)O` (configuration not stated), the Potency result in [1], in [2], in experiment [3], in experiment [8], in [4] and in experiment [6] was “inactive” throughout. Further, the result in experiment [9] and in experiment [7] was inactive.
For the compound `CN1CCN(C2Cc3ccccc3Sc3ccc(Cl)cc32)CC1` (configuration not stated), the Potency in experiment [1] is 6.31 µM (active); in experiment [2], 11.2 µM (active); in experiment [3] it was 10 µM (active); in [5], 5.01 µM (active); in experiment [6], 10 µM (active).
On to `CC(=O)OCC(=O)[C@@]1(O)CC[C@H]2[C@@H]3CCC4=CC(=O)CC[C@]4(C)[C@H]3C(=O)C[C@@]21C`, for which the Potency result in experiment [1], in experiment [2], in experiment [3], in experiment [8], in experiment [4] and in experiment [6] was “inactive” throughout. In addition, in [7], the call was inactive.
As for `OCCN1CCN(CCCN2c3ccccc3Sc3ccc(Cl)cc32)CC1`, the Potency in experiment [1] was 3.55 µM (active); in experiment [2], 4.47 µM (active); in [3], 2.82 µM (active); in experiment [8], 8.91 µM (active); in [4], 7.94 µM (active); in experiment [5] it was 2.51 µM (active). In experiment [6], the Potency was 5.01 µM (active). Further, in experiment [7], the outcome was inactive.
Consider `C=Cc1c(C)c2cc3[nH]c(cc4nc(cc5nc(cc1[nH]2)C(C)=C5CCC(=O)O)C(CCC(=O)O)=C4C)c(C)c3C=C`, for which the Potency result in experiment [1], in experiment [2], in experiment [3], in [8], in [4] and in [5] was “inactive” throughout. For the same compound, the Potency entry in experiment [6] is “inactive”. Besides, in experiment [9], the outcome was inactive.
With `NC1CCN(c2cccc(Cl)n2)CC1`, the Potency entry in [1], in experiment [3], in [8] and in experiment [6] was “inactive” in each case. Also, the Potency in experiment [2] is 12.6 µM (active); in [5], 5.62 µM (active). Besides, in experiment [7], the call was inactive.
As for `Nc1cc(=O)[nH]c(N)n1`, the Potency entry in experiment [1], in experiment [2], in experiment [3], in experiment [8], in [4] and in [5] was “inactive” in each case. In addition, in experiment [6], the Potency entry is “inactive”. In experiment [7], the result was inactive.
Turning to `CCN(CC)CCOC(=O)C1(C2CCCCC2)CCCCC1`, the Potency in experiment [1] was 8.91 µM (active); in experiment [2] it was 14.1 µM (active); in experiment [8], 15.8 µM (active); in experiment [4], 5.01 µM (active); in experiment [5], 5.62 µM (active); in [6] it was 12.6 µM (active). Moreover, the compound was called inactive in experiment [7].
For `CSc1ccc2c(c1)C(N1CCN(C)CC1)Cc1ccccc1S2` (configuration not stated), the Potency was 6.31 µM (active) in experiment [1]; 11.2 µM (active) in experiment [2]; 8.91 µM (active) in experiment [3]; 12.6 µM (active) in experiment [8]; 8.91 µM (active) in [4]; 4.47 µM (active) in experiment [5]. Further, in experiment [6], the Potency was 10 µM (active).
In the case of `CC(C)NC[C@H](O)c1ccc(O)c(O)c1`, the Potency result in experiment [1], in [2], in experiment [3] and in experiment [4] was “inactive” each time. In experiment [7], the call was inactive.
As to `CC(CN1c2ccccc2Sc2ccccc21)N(C)C` (configuration not stated), the Potency in experiment [1] is 7.08 µM (active); in experiment [2] it was 6.31 µM (active); in experiment [3], 14.1 µM (active); in [8], 14.1 µM (active); in [4] it was 5.01 µM (active); in experiment [5], 2.24 µM (active). For the same compound, the Potency in [6] is 11.2 µM (active). The outcome in experiment [7] was inactive.
Consider `NC(N)=NCCC[C@H](N)C(=O)O`, for which the Potency entry in experiment [1], in experiment [2], in experiment [3], in experiment [8], in [4] and in experiment [5] was “inactive” in each case. For the same compound, the Potency result in [6] was “inactive”. Further, the outcome in [7] was inactive.
As for `C[C@](N)(Cc1ccc(O)cc1)C(=O)O`, the Potency result in experiment [1], in experiment [2], in [3], in experiment [8], in experiment [4] and in experiment [5] was “inactive” each time. In addition, the Potency result in [6] is “inactive”. For the same compound, the call in experiment [7] was inactive.
In the case of `CCN(CC)CCNC(=O)c1cc(Cl)c(N)cc1OC`, the Potency result in [1], in [2], in [3], in experiment [8], in experiment [4] and in [6] was “inactive” each time. For the same compound, in experiment [9], the outcome was inactive.
Take `CN(C)CCCN1c2ccccc2Sc2ccc(Cl)cc21`: the Potency was 4.47 µM (active) in [1]; 11.2 µM (active) in [2]; 4.47 µM (active) in [3]; 12.6 µM (active) in experiment [8]; 12.6 µM (active) in experiment [4]; 3.55 µM (active) in [5]. Also, in experiment [6], the Potency is 8.91 µM (active). For the same compound, the compound was called inactive in experiment [7].
